{"source": "ChEMBL document CHEMBL3988442", "about": "“University of Dundee, Small-Polar-MMV Screening Library” (2021)", "note": "About 900 (1.7%) of roughly 53,000 compounds showed an effect of 50% or more. Only a selection was taken, and strong results are over-represented in it overall.", "data": [{"tested_on": "Mycobacterium tuberculosis", "assay": "Cornell - Phenotypic assay to identify agents that inhibit growth of Mycobacterium tuberculosis", "type": "functional", "design": "scale not given: direction of the effect not stated beside the values", "settings": "10 mM as filed; unlikely as a test dose", "units": {"Percent Effect": "%"}, "values": [{"molecule": "Cc1c(CN2CCc3nc4sccc4c(=O)n3CC2)cnn1C.Cl", "Percent Effect": 51.95}, {"molecule": "CC(C)(O)CN1CCN(C(=O)c2cc3ccccc3c(=O)[nH]2)CC1", "Percent Effect": 11.41}, {"molecule": "CC(C)(C)n1ncc2c(=O)[nH]c(N3CC(O)C3)nc21", "Percent Effect": -9.536}, {"molecule": "Cc1ccccc1OCC1CCCN(c2cc(N)nc(N)n2)C1", "note": "(stereo not given)", "Percent Effect": 79.75}, {"molecule": "COc1ccc(OC(F)F)c(NCC(=O)NCC(=O)N2CCCC2)c1", "Percent Effect": 14.52}, {"molecule": "O=C(O)C(F)(F)F.O=C(O)C(F)(F)F.O=C1[C@H]2CN(Cc3ccc(F)cc3)C[C@H]2CN1CCN1CCCC1", "Percent Effect": -24.72}, {"molecule": "N#Cc1ccc(C(=O)O)nc1/C=C/c1cccc(Br)c1", "Percent Effect": 10.67}, {"molecule": "Cn1c(Cn2cccn2)nnc1C1CCN(Cc2cccnc2)CC1", "Percent Effect": -9.114}, {"molecule": "CCn1c(CN(C)Cc2cnc(C)s2)nc2c(F)cccc21", "Percent Effect": 21.09}, {"molecule": "CC(C)CNc1cc(-c2c[nH]nc2C2CCN(C(=O)C3CC3)C2)ccn1", "note": "(stereo not given)", "Percent Effect": 30.66}, {"molecule": "CCOCC(=O)Nc1cc(-c2cccc(F)c2F)n[nH]1", "Percent Effect": 57.77}, {"molecule": "COc1cc(OC)cc(-c2noc(CC(N)c3ccccc3)n2)c1", "note": "(stereo not given)", "Percent Effect": 63.98}, {"molecule": "Cc1cc(N(C)CC2COc3ccccc3O2)nc(N)n1", "note": "(stereo not given)", "Percent Effect": 18.45}, {"molecule": "Cc1cnc(-c2nc(O)c3c(n2)CN(C(=O)C2CCCC2)CC3)cn1", "Percent Effect": -5.983}, {"molecule": "Cn1cc(-c2ccc(C3CCCCN3Cc3cccnc3)cn2)cn1", "note": "(stereo not given)", "Percent Effect": 36.92}, {"molecule": "CC(Cn1cccn1)NC(=O)Nc1ccc(N(C)C)nc1", "note": "(stereo not given)", "Percent Effect": -5.183}, {"molecule": "CC(Nc1nc(-c2ccncc2)nc2c1CCNC2)c1ccccc1", "note": "(stereo not given)", "Percent Effect": 16.91}, {"molecule": "CCCn1c(C)c(CC(=O)N[C@H](C)C(=O)OC)c2c1CC(C)(C)CC2=O", "Percent Effect": 46.36}, {"molecule": "O=S(=O)(Nc1ccc(N2CCOCC2)cc1)c1cccc(F)c1", "Percent Effect": 107.6}, {"molecule": "O=C(c1ccc[nH]1)N1CCOCC12CCCC2", "Percent Effect": -33.44}, {"molecule": "O=C(c1cc(C2CC2)[nH]n1)N1CCN(Cc2ccsc2)CC1", "Percent Effect": 6.464}, {"molecule": "Cc1cc(C)n(CC2CCCN2CCCc2nc3ccccc3o2)n1", "note": "(stereo not given)", "Percent Effect": 14.18}, {"molecule": "Cc1noc(C)c1CN1C[C@H](C)[C@]2(CCN(Cc3cccnc3)C2=O)C1.O=C(O)C(F)(F)F.O=C(O)C(F)(F)F", "Percent Effect": -5.753}, {"molecule": "Cc1cccnc1NCCNC(=O)c1cnc(-c2cccs2)nc1O", "Percent Effect": 19.3}, {"molecule": "O=S(=O)(Nc1cnc(N2CCCC2)nc1)c1ccc(C(F)(F)F)cc1", "Percent Effect": 101.9}, {"molecule": "O=c1c2cc3c(cc2nnn1Cc1cccc(F)c1)OCCO3", "Percent Effect": -9.384}, {"molecule": "Cc1cc(CN(C)Cc2csc(-c3ccc(C(C)C)cc3)n2)no1", "Percent Effect": 47.23}, {"molecule": "Cc1cnc(NC(=O)c2csc(NC3CCCC3)n2)s1", "Percent Effect": 99.29}, {"molecule": "CCOC(C)c1nc(Cn2cc(-n3cccc3)cn2)cs1", "note": "(stereo not given)", "Percent Effect": 56.69}, {"molecule": "Cc1cc(C)c2c(N3CCN(C(=O)N4CCOCC4)CC3)ncnc2n1", "Percent Effect": -18.35}, {"molecule": "Cc1ncc(CN(C)C)c(C2CCCN2c2ncccn2)n1", "note": "(stereo not given)", "Percent Effect": 3.651}, {"molecule": "O=S(=O)(c1ccccc1Cl)N1CCC2(CC1)OCCS2", "Percent Effect": 36.27}, {"molecule": "CNC(=O)Nc1cnc2cc(Cl)ccc2c1O", "Percent Effect": -22.82}, {"molecule": "COCC(=O)Nc1nccn1Cc1ccc(Br)cc1", "Percent Effect": 26.85}, {"molecule": "CC(C)(Oc1ccc(F)cc1)C(=O)NCc1ccco1", "Percent Effect": 22.85}, {"molecule": "O=c1c2ccccc2nc2n1CCN(Cc1cccs1)CC2", "Percent Effect": 20.89}, {"molecule": "O=C(O)C(F)(F)F.c1cnc(N2CCC3(CC2)CN(CC2CC2)c2ccccc23)nc1", "Percent Effect": 32.03}, {"molecule": "COC(=O)C1=NN2C(=NS(=O)(=O)c3ccccc32)N1", "Percent Effect": 46.07}, {"molecule": "O=C(NCc1cccnc1)[C@H]1C[C@@H]2CCN(c3ccncn3)C[C@H]2O1.O=C(O)C(F)(F)F.O=C(O)C(F)(F)F", "Percent Effect": 15.26}, {"molecule": "CCN1c2ccc(-c3cncn3CC(=O)NC(C)(C)C)cc2CC1C.Cl", "note": "(stereo not given)", "Percent Effect": -3.554}, {"molecule": "CC(C)c1n[nH]c(C2CN(C(=O)c3ncoc3C(C)C)CCO2)n1", "note": "(stereo not given)", "Percent Effect": -2.194}, {"molecule": "COC(=O)[C@]12CNC[C@H]1CN(Cc1nc(C)c[nH]1)C2", "Percent Effect": -13.35}, {"molecule": "Cn1cc(NC(=O)Cn2c(CS(C)(=O)=O)nc3ccccc32)cn1", "Percent Effect": -19.06}, {"molecule": "c1ccc(CCCN2CCCN(c3ncnc4[nH]ccc34)CC2)cc1", "Percent Effect": 3.591}, {"molecule": "COCc1nc2cc(NCc3csc(C)n3)ccc2o1", "Percent Effect": 107.6}, {"molecule": "OCc1ccc(Cl)c(NCc2cccnc2)c1", "Percent Effect": -14.09}, {"molecule": "CCCS(=O)(=O)N1CCC2(CC1)CN(CC1CCOC1)c1ccccc12.O=C(O)C(F)(F)F", "note": "(stereo not given)", "Percent Effect": 53.88}, {"molecule": "CCCn1ncc(-c2ccnc(NC3CC(C)(C)NC(C)(C)C3)n2)c1C", "Percent Effect": -32.04}, {"molecule": "CN(CCc1nccs1)C(=O)C1(C#N)CCCCC1", "Percent Effect": 25.08}, {"molecule": "CN(C)c1ncc(NC(=O)N2CCC(CN3CCCC3)C2)cn1", "note": "(stereo not given)", "Percent Effect": -23.44}, {"molecule": "Cc1nn(C)cc1S(=O)(=O)N[C@@H]1CC[C@@H](n2ccnc2C)[C@@H]1O", "Percent Effect": -21.64}, {"molecule": "O=C(Nc1ccc2c(c1)OCO2)N1CCN(CCn2ccnc2)CC1", "Percent Effect": -27.6}, {"molecule": "CC(O)CNc1nc(-c2cccnc2)nc2c1CCC2", "note": "(stereo not given)", "Percent Effect": 12.92}, {"molecule": "COc1c(C)cc(C(C(=O)O)N(C)Cc2ccn[nH]2)cc1C", "note": "(stereo not given)", "Percent Effect": 14.99}, {"molecule": "O=C(c1ccncc1)N1CCC(Cc2cnc3[nH]ccc3c2)CC1", "Percent Effect": -105.2}, {"molecule": "CCCc1ccc(N2CCN(Cc3nc4ccccc4n3C)CC2)cc1", "Percent Effect": -0.4475}, {"molecule": "COCc1cc(N(C)Cc2c(C)nn(C)c2C)n2nccc2n1", "Percent Effect": -21.67}, {"molecule": "Cc1ccc(CNS(=O)(=O)CCCC#N)cc1F", "Percent Effect": 6.478}, {"molecule": "C/N=C1\\c2cc3cc(OC)ccc3n2CCN1Cc1ccccc1.O=C(O)C(F)(F)F", "Percent Effect": 22.23}, {"molecule": "Cc1nccc(C2CN(Cc3ccc(-c4ccccc4C(=O)O)o3)C2)n1", "Percent Effect": 19.38}, {"molecule": "Br.Cc1ccccc1OC1CCN(CC(=O)Nc2ccn(C)n2)CC1", "Percent Effect": 51.43}, {"molecule": "Cc1ccc(CN2CC[C@@H]3[C@@H]2CCN3C(=O)Cc2cccs2)o1.O=C(O)C(F)(F)F", "Percent Effect": 2.395}, {"molecule": "c1cnc(N2CCC(c3csc(Nc4cnccn4)n3)CC2)nc1", "Percent Effect": 78.58}, {"molecule": "COc1ccc(C(=O)NC2CC2)c(OC)c1", "Percent Effect": 29.69}, {"molecule": "Cc1cc(NCc2ccc(CO)cc2)n2nc(C)cc2n1", "Percent Effect": -38.88}, {"molecule": "CCOCc1cnc2n1CCN(C(=O)c1cccc3c1OCCO3)C2C", "note": "(stereo not given)", "Percent Effect": -10.91}, {"molecule": "CCCN1C[C@H]2CC[C@@H]1CN(Cc1ccc(Cn3cccn3)cc1)C2", "Percent Effect": -2.42}, {"molecule": "COCc1nc(C(=O)OCC2CCN(c3ccccc3)C2)cs1", "note": "(stereo not given)", "Percent Effect": 17.1}, {"molecule": "CCn1ccc(NS(=O)(=O)c2cccc(COC)c2)n1", "Percent Effect": -1.872}, {"molecule": "CS(=O)(=O)N1CCCC(C(=O)Nc2cnn(Cc3ccc(Cl)cc3)c2)C1", "note": "(stereo not given)", "Percent Effect": 6.456}, {"molecule": "O=C(c1cc(COc2ccc3c(c2)OCO3)[nH]n1)N1CC=CC1CO", "note": "(stereo not given)", "Percent Effect": 46.2}, {"molecule": "O=C(O)c1cccn1-c1ccc2c(c1)OCCO2", "Percent Effect": 28.73}, {"molecule": "Cc1cccc(-c2ccc(C(=O)N3CCN(C(C)C)CC3)c(=O)[nH]2)c1", "Percent Effect": 26.41}, {"molecule": "Cl.Fc1ccc(F)c(CN2CCC(c3cc4ncccc4cn3)CC2)c1", "Percent Effect": 106.2}, {"molecule": "CC1c2cccn2CCN1C(=O)CCc1nc(C2CC2)no1", "note": "(stereo not given)", "Percent Effect": 7.661}, {"molecule": "Cc1nn(C)c(N(C)C)c1CNCC(O)c1ccccc1", "note": "(stereo not given)", "Percent Effect": -2.094}, {"molecule": "Nc1nnc(SCC(=O)c2cc3c(cc2Cl)NC(=O)C3)s1", "Percent Effect": 9.185}, {"molecule": "Cl.Fc1cccc(F)c1Cn1c(C2CCCNC2)cc2cccnc21", "note": "(stereo not given)", "Percent Effect": 30.15}, {"molecule": "CCc1ccc(S(=O)(=O)Nc2ccn(CC(=O)OC)n2)cc1", "Percent Effect": 68.94}, {"molecule": "O=C(NCCCOCC1CCCO1)c1cccnc1N1CCOCC1", "note": "(stereo not given)", "Percent Effect": -37.06}, {"molecule": "Cc1nc(N2CCOCC2)nc2c1CCN(Cc1ccsc1)CC2.O=C(O)C(F)(F)F", "Percent Effect": 27.7}, {"molecule": "O=C(c1cc(F)ccc1O)N1CCN(C2CCOCC2)CC1", "Percent Effect": 23.2}, {"molecule": "COc1cccc2c1ccn2CCNC(=O)CC(C)C", "Percent Effect": -27.68}, {"molecule": "O=C(O)C(F)(F)F.c1cnc(N2CCC3(COCc4cnc(-c5cccnc5)nc43)C2)nc1", "note": "(stereo not given)", "Percent Effect": -17.47}, {"molecule": "COCc1nc(CNc2cccc(-c3ncon3)c2)cs1", "Percent Effect": -0.7134}, {"molecule": "COc1cccc(CN(C)C(=O)CCC(=O)c2ccccc2)c1OC", "Percent Effect": 8.094}, {"molecule": "CCOCC(=O)N1CCc2nc(C)nc(NC(C)C)c2CC1", "Percent Effect": -12.05}, {"molecule": "COC(=O)C(NC(=O)COC1CCCC1)c1cc(F)ccc1F", "note": "(stereo not given)", "Percent Effect": 63.8}, {"molecule": "COc1ccccc1NC(=O)c1cnc(C2CCN(C(C)=O)C2)nc1C", "note": "(stereo not given)", "Percent Effect": 26.28}, {"molecule": "CNC(=O)[C@H]1C[C@@H]2CN(C(=O)c3ccc(C)o3)C[C@@H]2N1S(C)(=O)=O", "Percent Effect": 18.79}, {"molecule": "CC(C)c1ncncc1C(=O)N1CCN(Cc2ccsc2)CC1", "Percent Effect": 5.12}, {"molecule": "Cc1cc(C)n(C2CCN(S(=O)(=O)N3CCOCC3)CC2)n1", "Percent Effect": -10.91}, {"molecule": "CCOc1cc(C)c(-c2cc(N)[nH]n2)cc1OCC", "Percent Effect": 10.44}, {"molecule": "CNc1cc(CCNC(=O)C2CCCC2)nc(-c2ccccn2)n1", "Percent Effect": 52.1}, {"molecule": "c1ccc(C2CCCN(c3cncc(-n4cccn4)n3)CC2)cc1", "note": "(stereo not given)", "Percent Effect": 42.47}, {"molecule": "CCCOc1cc(F)ccc1NC(=O)NCc1noc(C)n1", "Percent Effect": 7.548}, {"molecule": "COCCCNC(=O)N1CCN(C(=O)c2nsc3ccccc23)CC1", "Percent Effect": 12.5}, {"molecule": "Cl.Cl.Clc1cccc(C[C@@H]2NCCC[C@@H]2Nc2ccccc2)c1", "Percent Effect": 55.37}, {"molecule": "CN1CCN(c2nsc(-c3ccccc3)c2C#N)CC1", "Percent Effect": 72.37}, {"molecule": "COCCC(=O)Nc1ccnn1-c1ccccc1", "Percent Effect": -2.555}]}]}
